D2 ag-1 = Beta-Arrestin HTS for Positive Allosteric Modulators of the Human D2 Dopamine Receptor: Agonists; activation, % (test concentration not listed); actives 0.084% (n = 360,000); DiscoveRx PathHunter D2 beta-arrestin, luminescence, 90 min; 100% = 57 uM dopamine signal; in the data active means activation above about 40%; inconclusive means between about 15% and that limit
Target sequence (P14416 whole entry, looked up): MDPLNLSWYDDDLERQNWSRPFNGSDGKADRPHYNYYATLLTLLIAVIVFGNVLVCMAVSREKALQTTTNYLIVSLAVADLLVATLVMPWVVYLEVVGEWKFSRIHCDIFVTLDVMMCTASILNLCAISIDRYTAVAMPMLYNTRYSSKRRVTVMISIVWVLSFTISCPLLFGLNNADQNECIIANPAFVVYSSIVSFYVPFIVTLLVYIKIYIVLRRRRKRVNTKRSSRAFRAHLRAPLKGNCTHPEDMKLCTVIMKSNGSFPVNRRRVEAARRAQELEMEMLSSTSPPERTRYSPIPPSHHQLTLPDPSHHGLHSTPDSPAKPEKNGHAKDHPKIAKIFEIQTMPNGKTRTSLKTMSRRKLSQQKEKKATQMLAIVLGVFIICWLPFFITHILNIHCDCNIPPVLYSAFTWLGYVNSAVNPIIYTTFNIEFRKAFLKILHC
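Agonist mode: compounds alone added to overnight-plated D2 PathHunter cells for 90 min at 37 C, with 57 uM final dopamine (EC100) defining full response. Beta-arrestin recruitment detected by chemiluminescent reagent, read after 1 h at ambient temperature.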
D2 antagonist = HTS Assay for Allosteric Antagonists of the Human D2 Dopamine Receptor: Primary Screen for Antagonists; actives 2% (n = 340,000); inhibition, % at 10 µM; AID 485344, 2010; HEK293 TREx D2 cells, calcium flux, dopamine EC80; D(2) dopamine receptor (Homo sapiens), P14416; in the data active means inhibition above about 30%; inactive means below that, where a call was filed
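HEK293 T-REx D2 cells, tet-induced, calcium dye no-wash. Cpd pintool add, 180 s kinetic, then EC80 DA, 180 s kinetic. Ca flux read.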
D2 PAM-1 = Beta-Arrestin HTS for Positive Allosteric Modulators of the Human D2 Dopamine Receptor: Potentiators | D(2) dopamine receptor (Homo sapiens), P14416 | DiscoveRx D2 beta-arrestin cells, luminescence, 90 min; 100% = 57 uM dopamine signal | potentiation, % (test concentration not listed) | actives 0.23% (n = 360,000); in the data active means potentiation above about 50%; inconclusive means mostly about 30% to 49%
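D2 cells co-treated with compound plus 50 nM dopamine (EC20) for 90 min at 37 deg C to detect potentiation. Beta-arrestin recruitment was read as enzyme-fragment luminescence after 1 h at ambient temperature. Full response was set by 57 uM dopamine.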
D2 PAM-2 = HTS Assay for Positive Allosteric Modulators of the Human D2 Dopamine Receptor: Primary Screen for Potentiators | D(2) dopamine receptor (Homo sapiens), P14416 | HEK293 T-REx D2, calcium flux, EC20 dopamine potentiation | potentiation, % at 10 µM | actives 0.34% (n = 340,000) | AID 485347, 2010;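 active means potentiation over 3 SD above the plate norm, cut at about 30% in these data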
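Potentiation of an EC20 dopamine calcium response is measured in a force-coupled, tetracycline-inducible Hek293 Trex D2 line. Compound-only kinetic reads over 180 s flag agonists before dopamine addition.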
D2 ag-2 = HTS Assay for Allosteric Agonists of the Human D2 Dopamine Receptor: Primary Screen for Agonists; HEK293 T-REx D2 cells, calcium flux agonist mode; activation, % at 2 µM; actives 0.53% (n = 340,000);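 active means activation over 3 SD above normal in the single-dose calcium agonist read, cut at about 30% in these data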
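HEK293 Trex D2 cells, tetracycline-induced, o/n 30 C 5% CO2; no-wash Ca dye, RT 30–90 min; 10-cycle baseline, 23 nl cpd added, kinetic Ca read 180 s; agonist hits = positive Ca response.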
A number is an active result; 0 = inactive; ? = inconclusive; - = no result given; ! = not active in a repeat. Hits are enriched below; roughly 2.4% of the tested compounds scored in any of these assays.

SMILES | D2 ag-1 | D2 antagonist | D2 PAM-1 | D2 PAM-2 | D2 ag-2
COc1ccc(Cn2c(CO)cnc2SCc2ccc(C)cc2)cc1 | - | - | - | 0 | 0
COC(=O)C1=C(C(=O)c2ccc(C)cc2)C(c2ccc(O)c(OC)c2)n2nnnc2N1 (stereo not drawn) | 0 | 0 | 0 | 0 | 0
COC(=O)C(C)Sc1nc2ccsc2c(=O)n1Cc1ccccc1 (stereo not drawn) | 0 | 0 | 0 | 0 | 0
CCOc1cc(/C=C2\CCCc3c2nc2ccccc2c3C(=O)O)ccc1OC | 0 | 38 | 0 | 0 | 87
O=C(c1cc2ccccc2oc1=O)N1CCN(Cc2ccc3c(c2)OCO3)CC1 | 0 | 0 | 0 | 0 | 0
CCOc1ccccc1N1CCN(C(=O)c2cc3c(s2)CCC3)CC1 | 0 | 35 | 0 | 0 | 0
CCN1CCCC1CNC(=O)c1cc(S(N)(=O)=O)ccc1OC (stereo not drawn) | 0 | - | 0 | - | -
Cc1ccc(CSc2nnc(CS(=O)Cc3ccc(Cl)cc3Cl)n2C)cc1 (stereo not drawn) | 0 | 0 | 0 | 0 | 0
COc1ccc(C23CC4CC(CC(C4)C2)C3)cc1C(=O)NCCN(C)C | 0 | 33 | 0 | 0 | 0
COc1cc(CN2CCCCCC2)cc(OC)c1O | 0 | 0 | 0 | 0 | 0
CC1CCCC(C)N1C(=S)NCc1ccco1 (stereo not drawn) | 0 | 30 | 0 | 0 | 0
C=CCn1c(SCC(=O)c2cccs2)nc2sc(C)c(C)c2c1=O | 0 | - | 0 | - | -
Cc1nc(-c2cccc(NC(=O)COc3ccc(Cl)cc3)c2)cs1 | 0 | 70 | 0 | 0 | 0
Cc1ccc2oc(=O)c3cc(C(=O)Nc4ccc(F)cc4F)sc3c2c1 | - | - | - | 0 | 0
N/C(=N\OC(=O)c1ccccc1Cl)c1cccc([N+](=O)[O-])c1 | 59.7 | 0 | 0 | 0 | 0
CCOc1ccc(CNC(=O)C2CCCN(c3nn4cc(-c5ccc(OC)cc5)nc4s3)C2)cc1 (stereo not drawn) | - | - | - | 0 | 0
O=C(Nc1ccc2c(c1)OCO2)C1CCCCC1 | 0 | 0 | 0 | 0 | 0
COc1cc(NC(=O)COc2cccc(OC)c2)cc(OC)c1 | 0 | 0 | 0 | 0 | 0
CCOC(=O)N1CCN(C(=O)c2ccc(Cn3c(=S)[nH]c4cc5c(cc4c3=O)OCO5)cc2)CC1 | 0 | 31 | 0 | 0 | 0
CN1CCN(C(=O)c2ccccc2NC(=O)c2cccs2)CC1 | 0 | 37 | 0 | 0 | 0
O=[N+]([O-])c1ccc(/C=N/NC(=S)Nc2ccc(Cl)cc2Cl)s1 | 0 | 45.4 | 0 | 0 | 0
CCNc1nc(Oc2ccc(=O)n(-c3ccccc3)n2)nc(N(C)C)n1 | 0 | 0 | ? | 0 | 0
COc1ccc(OC)c(Nc2nc3ccccc3n3c(C)nnc23)c1 | - | - | - | 0 | 0
COc1ccccc1NC(=O)CN(C)S(=O)(=O)c1ccc2c(c1)c(=O)n(C)c(=O)n2C | - | - | - | 0 | 0
Cc1csc2c(NC3CCN(Cc4ccccc4)CC3)ncnc12 | 0 | 89 | 0 | 0 | 0
SMILES | D2 ag-1 | D2 antagonist | D2 PAM-1 | D2 PAM-2 | D2 ag-2
CC(c1ccccc1)C(OC(=O)c1cccc([N+](=O)[O-])c1C(=O)O)c1ccccc1 (stereo not drawn) | 0 | - | 0 | - | -
O=C(O)c1ccc2c(=O)n3c(nc2c1)/C(=C/c1ccc(C(F)(F)F)cc1)CC3 | 0 | 0 | 0 | 0 | 0
COc1ccc(/C=C\C(=O)NCC(=O)N/N=C/c2ccc(O)cc2O)cc1 | 0 | 0 | 0 | 0 | 0
COc1cc(C(=O)N/N=C(\C)Cc2ccccc2)cc(OC)c1OC | 0 | - | 0 | - | -
Cc1ccc(N2CCN(c3nc4ccc(C)cc4n4nnnc34)CC2)c(C)c1 | - | - | - | - | 0
COCC(=O)N1CCN(c2cccc(C(F)(F)F)c2)CC1 | 0 | 43.9 | 0 | 0 | 0
CCCCN(C(=O)C1CC(=O)N(c2ccc(C)cc2)C1)c1c(N)n(CCC)c(=O)[nH]c1=O (stereo not drawn) | 0 | 37.9 | 0 | 0 | 0
CCOc1ccc(NC(=O)Cn2c(=O)oc3cc(S(=O)(=O)NC4CCCC4)ccc32)cc1 | - | - | - | 0 | 0
O=C1C=C(c2cccs2)C[C@H](c2ccccc2)[C@H]1n1nnc([N+](=O)[O-])n1 | ? | 0 | 92 | 0 | 0
CCOC(=O)c1sc2nc(C)nc(SCC(=O)NC3CCS(=O)(=O)C3)c2c1C (stereo not drawn) | 0 | 0 | 0 | 42 | 0
CN(C1CCCCC1)S(=O)(=O)c1ccc(F)c(C(=O)Nc2ccc(C(F)(F)F)cc2)c1 | - | - | - | 0 | -
Cc1ccc([N+](=O)[O-])cc1N/C=C1\CCCCC1=O | 0 | 52 | 0 | 0 | 0
CC1CCN(CCCNC(=O)c2n[nH]c(=O)c3ccccc23)CC1 | 0 | 41 | 0 | 0 | 0
COc1cc(OC)cc(-c2nc3nc(C)c(CCC(=O)Nc4ccc(Cl)cc4)c(C)n3n2)c1 | - | - | - | 0 | 0
Cc1sc(NC(=O)c2ccco2)c(CN2CCN(c3ccc(F)cc3)CC2)c1C | 0 | 33.0 | 0 | 0 | 0
COc1ccc(/C(N)=N/OC(=O)c2cccc([N+](=O)[O-])c2C)cc1OC | ? | 0 | 93 | 0 | 0
N#Cc1ccc(NC(=O)Cn2c3[n+](c4ccc(C(F)(F)F)cc42)CCCCC3)cc1 | 0 | 0 | 0 | 0 | 0
O=C(c1ccc2c(c1)N(Cc1cccc(Cl)c1)C(=O)c1ccccc1S2(=O)=O)N1CCC(Cc2ccccc2)CC1 | - | - | - | 0 | 0
CC(NC(=O)COc1cccnc1[N+](=O)[O-])c1ccc(F)cc1 (stereo not drawn) | 0 | 0 | 0 | 34 | 0
CCCn1nc(C(=O)NCc2ccc3c(c2)OCO3)c2ccccc2c1=O | 0 | 0 | 0 | 39 | 0
CCCCN(C(=O)CC1CCCC1)c1c(N)n(CCCC)c(=O)[nH]c1=O | 0 | 0 | 0 | 0 | 0
COc1ccc(C(c2nnnn2C2CCCC2)N2CCc3ccccc3C2)cc1OC (stereo not drawn) | 0 | 0 | 0 | 0 | 0
COc1cccc(-n2c(=O)c3c(C)c(C(=O)N(C)C)sc3n(CC(=O)NCC3CCCO3)c2=O)c1 (stereo not drawn) | 0 | 41.1 | 0 | 0 | 0
Cc1cccn2c(=O)nc(SCC(=O)N3CCCCCC3)nc12 | 0 | 31 | 0 | 0 | 0
Cc1ccc(NC(=O)CN2C(=O)c3ccccc3Sc3ncccc32)c(C)c1 | - | - | - | 0 | 0
Cc1cc(C)nc(SCC(=O)N2CCc3ccccc32)n1 | 0 | - | 0 | - | -
O=C1CC(c2ccccc2)CC(=NCCO)/C1=C(\O)CCCN1C(=O)c2ccccc2C1=O (stereo not drawn) | 0 | 0 | 0 | 51 | 0
